Data on 5 compounds can be found in PubChem BioAssay.

Structures are written as SMILES. The source made the active and inactive calls. Unless noted, the rule behind the calls is not given here.

Experiment [1] is described as follows: compounds binding Alexa647 anti-His antibody – biochemical, small-molecule microarray, 635 nm fluorescence, artefact control for SMM control protein annotation, primary screen (AID 1128).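 Note: score merges feature fluorescence with signal-to-noise for each printed compound spot.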 As to conditions: higher = more signal.
Experiment [2] concerns Human papillomavirus type 1a E7 protein (residues 1-88). Briefly: HPV1a E7 small-molecule binders, primary screen, biochemical, small-molecule microarray, residues 1-88, 635 nm (AID 1129). The conditions noted are these: small-molecule microarray binding, fluorescence 635 nm; higher = more signal.
The target in experiment [3] is Focal adhesion kinase 1 (Homo sapiens) (UniProt Q05397). Briefly: PTK2 protein binding on printed compound slides – biochemical, small-molecule microarray, 635/667 nm fluorescence, BSA, DTT, primary screen (AID 1130).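 Note: composite of spot emission at 667 nm and signal to noise over triplicate slides.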 The conditions noted are these: 635 nm fluorescence, higher = more signal.
Focal adhesion kinase 1 (Homo sapiens), sequence (Q05397 whole entry, looked up): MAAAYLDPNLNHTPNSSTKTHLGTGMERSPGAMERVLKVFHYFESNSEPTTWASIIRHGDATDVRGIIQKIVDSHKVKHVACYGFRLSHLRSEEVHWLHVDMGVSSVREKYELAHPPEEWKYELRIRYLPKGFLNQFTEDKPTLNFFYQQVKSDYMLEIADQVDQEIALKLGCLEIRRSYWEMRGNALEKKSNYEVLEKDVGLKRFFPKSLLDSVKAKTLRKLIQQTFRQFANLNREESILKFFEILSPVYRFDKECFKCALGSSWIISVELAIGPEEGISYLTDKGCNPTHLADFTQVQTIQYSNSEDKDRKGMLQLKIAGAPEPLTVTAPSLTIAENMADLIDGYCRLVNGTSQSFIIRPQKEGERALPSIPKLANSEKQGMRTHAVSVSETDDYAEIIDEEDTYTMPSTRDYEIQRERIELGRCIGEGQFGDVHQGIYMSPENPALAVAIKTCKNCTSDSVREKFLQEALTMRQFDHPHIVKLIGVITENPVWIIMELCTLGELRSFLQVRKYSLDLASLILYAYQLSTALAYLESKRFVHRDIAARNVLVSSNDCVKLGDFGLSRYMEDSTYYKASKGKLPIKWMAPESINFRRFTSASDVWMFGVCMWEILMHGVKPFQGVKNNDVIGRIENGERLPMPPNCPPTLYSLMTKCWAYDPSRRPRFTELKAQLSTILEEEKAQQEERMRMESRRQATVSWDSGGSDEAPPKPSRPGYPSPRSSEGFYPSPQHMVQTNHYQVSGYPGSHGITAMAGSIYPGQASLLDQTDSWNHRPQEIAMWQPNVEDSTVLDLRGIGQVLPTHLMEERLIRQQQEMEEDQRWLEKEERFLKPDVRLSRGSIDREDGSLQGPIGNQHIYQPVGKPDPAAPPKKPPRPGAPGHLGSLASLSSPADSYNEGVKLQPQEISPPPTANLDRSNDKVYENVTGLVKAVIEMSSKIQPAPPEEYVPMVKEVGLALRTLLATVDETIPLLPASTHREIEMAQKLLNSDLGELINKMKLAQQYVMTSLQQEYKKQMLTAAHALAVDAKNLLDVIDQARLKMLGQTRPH
In experiment [4] the test system is Fibrinogen (Alexa647-labelled). Briefly: Alexa647-fibrinogen binding to printed small molecules – biochemical, small-molecule microarray, 635/667 nm fluorescence, artefact control for SMM control-protein annotation, profiling panel (AID 1131).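 Note: z-score merges 667 nm fluorescence with per-spot signal-to-noise over triplicate slides.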 The conditions noted are these: fibrinogen-A647 binding fluorescence, higher = more signal.
The target of experiment [5] is Follistatin (Homo sapiens) (UniProt P19883). Briefly: FST protein binding to printed compounds – biochemical, small-molecule microarray, 635/667 nm fluorescence, primary screen (AID 1132). As to conditions: 635 nm fluorescence, higher = more signal.
Follistatin (Homo sapiens), sequence (P19883 whole entry, looked up): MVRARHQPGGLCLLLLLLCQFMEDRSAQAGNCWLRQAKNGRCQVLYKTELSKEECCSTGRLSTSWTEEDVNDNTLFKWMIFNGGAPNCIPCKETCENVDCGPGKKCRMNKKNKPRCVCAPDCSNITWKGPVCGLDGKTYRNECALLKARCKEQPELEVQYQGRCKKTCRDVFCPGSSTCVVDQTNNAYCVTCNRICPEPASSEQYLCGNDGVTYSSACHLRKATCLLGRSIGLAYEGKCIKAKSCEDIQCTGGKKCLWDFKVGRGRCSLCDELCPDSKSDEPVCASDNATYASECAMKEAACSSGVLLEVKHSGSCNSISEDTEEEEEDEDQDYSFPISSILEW
Experiment [6] deals with Fibroblast growth factor 2 (Homo sapiens) (UniProt P09038). Briefly: basic fibroblast growth factor binding to printed compounds – biochemical, small-molecule microarray, 635/667 nm fluorescence, primary screen (AID 1133). As to conditions: FGF2, fluorescence 635/667, higher = more signal.
Fibroblast growth factor 2 (Homo sapiens), sequence (P09038 whole entry, looked up): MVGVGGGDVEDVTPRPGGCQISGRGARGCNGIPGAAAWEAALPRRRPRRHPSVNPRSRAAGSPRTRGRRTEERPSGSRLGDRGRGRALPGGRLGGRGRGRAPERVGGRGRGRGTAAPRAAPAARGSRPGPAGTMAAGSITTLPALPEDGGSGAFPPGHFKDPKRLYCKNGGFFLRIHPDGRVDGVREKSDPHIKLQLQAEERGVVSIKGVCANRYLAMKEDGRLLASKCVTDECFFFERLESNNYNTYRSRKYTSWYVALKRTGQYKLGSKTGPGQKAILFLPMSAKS
A short description of experiment [7]: JC-1 mitochondrial potential readout, lung cancer cells – cell-based, A549, JC-1 fluorescence, basal, 24 h, 100 nL, profiling panel (AID 1138).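 Note: A549 lung adenocarcinoma cells under basal conditions with no added stimulus; test concentration not given here.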 As to conditions: higher = more signal.
A further experiment has as its system Lefty1. Briefly: Lefty1 protein binding to printed compounds – biochemical, small-molecule microarray, 635/667 nm fluorescence, primary screen (AID 1139). As to conditions: fluorescence 635/667, higher = more signal.
Experiment [8] has as its system wheat germ agglutinin (Triticum aestivum), Alexa647-labelled. Briefly: Alexa647-WGA lectin binding to printed small molecules – biochemical, small-molecule microarray, 635/667 nm fluorescence, artefact control for SMM control-protein annotation, profiling panel (AID 1140).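 Note: score merges 667 nm feature emission with signal to noise over triplicate slides.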 The conditions noted are these: WGA-A647 binding, 635 nm fluorescence, higher = more signal.
The target of experiment [9] is Luciferin 4-monooxygenase (Photinus pyralis) (UniProt P08659). Briefly: inhibition of purified Photinus pyralis luciferase – biochemical, luminescence, purified enzyme, 2006 set, primary screen (AID 1141).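 Note: cell-free assay with purified firefly luciferase at 100 ng per well in PBS; test concentration not given here.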 The conditions noted are these: purified firefly luciferase, SteadyGlo luminescence, 30 min; higher = more signal, called active from +8 up or from −8 down.
Luciferin 4-monooxygenase (Photinus pyralis), sequence (P08659 whole entry, looked up): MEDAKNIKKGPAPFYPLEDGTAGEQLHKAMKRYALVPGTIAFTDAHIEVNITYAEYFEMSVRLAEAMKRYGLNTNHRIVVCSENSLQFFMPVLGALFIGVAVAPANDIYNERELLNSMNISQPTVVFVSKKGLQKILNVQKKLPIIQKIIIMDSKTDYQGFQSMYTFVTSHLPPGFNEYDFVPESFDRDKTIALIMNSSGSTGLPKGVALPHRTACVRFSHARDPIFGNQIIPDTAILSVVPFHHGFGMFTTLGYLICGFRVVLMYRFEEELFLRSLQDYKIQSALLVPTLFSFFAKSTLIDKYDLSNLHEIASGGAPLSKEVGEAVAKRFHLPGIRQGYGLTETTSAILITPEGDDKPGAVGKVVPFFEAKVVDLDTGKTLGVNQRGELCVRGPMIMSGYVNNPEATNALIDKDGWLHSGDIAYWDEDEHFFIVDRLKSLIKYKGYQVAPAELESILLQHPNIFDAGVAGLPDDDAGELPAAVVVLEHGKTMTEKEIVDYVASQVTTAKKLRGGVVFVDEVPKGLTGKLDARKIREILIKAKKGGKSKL
Experiment [10] deals with Wnt5a (protein binding on small-molecule microarray). Briefly: small molecules binding Wnt5a protein – biophysical, small-molecule microarray, 635/667 nm fluorescence, primary screen (AID 1142).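 Note: fluorescence read at 667 nm with signal to noise per printed feature.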 The conditions noted are these: 635 nm fluorescence, higher = more signal.
Experiment [11] is described as follows: ATP-based viability of Huh7 replicon cells – cell-based, CellTiter-Glo luminescence, basal, 48 h, cytotoxicity control for HCV replication inhibitor project, primary screen (AID 1143).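 Note: Huh7 hepatoma cells carrying a hepatitis C replication reporter with no stimulus; test concentration not given here.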 The conditions noted are these: higher = more signal, called active from +8 up or from −8 down. A general note: Replicon systems follow genome replication, usually without infectious particles.

Experiment [12] is described as follows: Pseudomonas biofilm growth suppression – PAO1 strain, BacTiter-Glo luminescence, LB-PBS, primary screen (AID 1144). As to conditions: P. aeruginosa PAO1 biofilm, 12 h, higher = more signal.
Experiment [13] in a line: basal CRE-LacZ reporter activity in PC12 – cell-based, unstimulated, primary screen (AID 1145). The conditions noted are these: no forskolin, luminescence, 4.5 h, higher = more signal, called active from +8 up or from −8 down.
The nature of experiment [14]: forskolin-driven CRE-LacZ activity in PC12 – cell-based, CRE-LacZ reporter, forskolin-stimulated, primary screen (AID 1146).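 Note: PC12 cells with 6xCRE LacZ reporter stimulated by forskolin 10 µM; beta-galactosidase reporter signal reflecting CREB driven transcription.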 The conditions noted are these: luminescence, 4.5 h, higher = more signal, called active from +8 up or from −8 down.
Experiment [15] concerns the target Streptavidin (Streptomyces avidinii) (UniProt P22629). Briefly: compounds binding control protein streptavidin – biophysical, small-molecule microarray, 635/667 nm fluorescence, artefact control for SMM compound annotation, primary screen (AID 1147).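 Note: signal reflects streptavidin binding to arrayed compounds as a control protein.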 The conditions noted are these: higher = more signal.
Experiment [16] in a line: probe aInhba binding on compound microarray – biochemical, small-molecule microarray, 635/667 nm fluorescence, primary screen (AID 1148).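 Note: score merges 667nm spot fluorescence with signal-to-noise for antibody binding to printed compounds.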 The conditions noted are these: higher = more signal.
Experiment [17] deals with Torsin-1A (Homo sapiens) (UniProt O14656). Briefly: TOR1A wild-type binding on microarray – cell lysate, small-molecule microarray, lysate, 635/667 nm, primary screen (AID 1149). The conditions noted are these: COS7 hTOR1A-WT lysate, 635 nm fluorescence, higher = more signal.
Torsin-1A (Homo sapiens), sequence (O14656 whole entry, looked up): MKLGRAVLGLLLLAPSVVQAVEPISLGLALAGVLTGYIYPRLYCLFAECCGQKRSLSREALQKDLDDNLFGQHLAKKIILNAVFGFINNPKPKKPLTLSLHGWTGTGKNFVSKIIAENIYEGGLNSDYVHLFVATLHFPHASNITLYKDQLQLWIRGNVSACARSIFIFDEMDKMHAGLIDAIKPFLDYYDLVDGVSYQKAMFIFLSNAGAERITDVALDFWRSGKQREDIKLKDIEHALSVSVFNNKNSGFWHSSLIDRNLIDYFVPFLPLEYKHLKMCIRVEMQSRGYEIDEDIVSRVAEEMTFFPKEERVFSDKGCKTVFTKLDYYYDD
Experiment [18] shares this target. Briefly: torsin A mutant lysate binding on microarrays – cell lysate, small-molecule microarray, COS7 lysate, 635/667 nm fluorescence, primary screen (AID 1150).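 Note: score pools 667 nm emission and signal to noise measuring lysate protein binding.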 As to conditions: COS7 hTOR1A mutant lysate, 635 nm fluorescence, higher = more signal.
The test system of experiment [19] is Sonic hedgehog protein (Shh). Briefly: Sonic hedgehog microarray binding compounds – biochemical, small-molecule microarray, 635/667 nm fluorescence, primary screen (AID 1151).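 Note: Shh protein binding to compounds spotted on small-molecule microarray slides; score combines spot fluorescence intensity with signal-to-noise across triplicate slides.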 The conditions noted are these: 635 nm fluorescence, higher = more signal.

Streptavidin (Streptomyces avidinii), sequence (P22629 whole entry, looked up): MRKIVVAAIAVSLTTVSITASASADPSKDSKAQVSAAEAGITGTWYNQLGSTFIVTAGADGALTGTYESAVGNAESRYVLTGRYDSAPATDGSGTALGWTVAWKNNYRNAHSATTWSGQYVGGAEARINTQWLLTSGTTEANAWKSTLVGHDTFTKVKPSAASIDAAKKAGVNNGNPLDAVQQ

`C=CCC(OC(C)=O)[C@@H]1[C@@H](N(Cc2ccc(-c3ccccc3)cc2)C(=O)Cc2ccc(OC)cc2)c2cc(OCCCO)ccc2N1C(=O)Cc1ccc2ccccc2c1` (stereo not given in full): the composite z-score in experiment [1] was -0.142; in experiment [2], -0.442; in experiment [3], 0.151; in experiment [4] it was 0.389; in experiment [5], -0.0399; in experiment [6], -0.197. For the same compound, the composite z-score in the experiment on Lefty1 was 0.168; in experiment [8], 0.182; in experiment [10], -0.263; in experiment [15] it was 0.192; in experiment [16] it was -0.0221; in the experiment with Torsin-1A (Homo sapiens) [17], -0.921. For the same compound, the composite z-score came to 0.616 with Torsin-1A (Homo sapiens) [18] and 0.412 in [19]. Besides, the z-score in [7] is 0.112; in [9], -0.358 (inactive); in experiment [11], -1.45 (inactive); in [12], 0.294 (inactive); in experiment [13] it was 0.745 (inactive); in experiment [14], 0.358 (inactive).
As to `Cc1ccc(S[C@]2(C(=O)NCCCN(C)C)CC(=O)N(Cc3cc(C(F)(F)F)cc(C(F)(F)F)c3)[C@@H]2c2ccc(CO)cc2I)cc1`, the composite z-score in [1] was 0.336; in [2], -0.77; in [3], -0.0785; in experiment [4], -0.604; in experiment [5], -0.816; in [6] it was -0.862. For the same compound, the composite z-score is -0.536 in the experiment with Lefty1; 0.0799 in [8]; -0.116 in experiment [10]; -0.0724 in experiment [15]; 0.172 in [16]; -0.314 with Torsin-1A (Homo sapiens) [17]. Also, the values for the composite z-score (with Torsin-1A (Homo sapiens) [18]; in experiment [19]) were -0.88 and -0.503, respectively. The z-score in [7] is 0.197; in experiment [9], 0.828 (inactive); in experiment [11] it was -1.21 (inactive); in [12], 0.463 (inactive); in experiment [13], -0.994 (inactive); in experiment [14], 1.23 (inactive).
For `C[N+](C)(C)CCCCNC(=O)[C@@H]1C[C@@H]2C(=O)N[C@@H](Cc3ccccc3)C(=O)N2[C@@H]1c1cccc(OCCO)c1`, the composite z-score in experiment [1] is 3.38; in experiment [2] it was -0.636; in experiment [3] it was -0.449; in experiment [4] it was -1.23; in experiment [5], 1.32; in experiment [6], 1.55. In addition, the composite z-score is 0.245 with Lefty1; -1.02 in experiment [8]; 0.175 in experiment [10]; -1.02 in experiment [15]; -0.179 in experiment [16]; 0.938 with Torsin-1A (Homo sapiens) [17]. The composite z-score came out at 0.713 in the experiment with Torsin-1A (Homo sapiens) [18] and 1.91 in [19]. Also, the z-score in experiment [7] was 1.21; in experiment [9], -1.75 (inactive); in [11] it was -0.36 (inactive); in experiment [12], -0.314 (inactive); in [13] it was -0.26 (inactive); in experiment [14], -0.471 (inactive).
As for `COCCOC(=O)N1C(=O)[C@@]2(c3ccccc31)[C@H](c1ccccc1OCCO)N1[C@H](c3ccccc3)[C@H](c3ccccc3)OC(=O)[C@H]1[C@@H]2C(=O)N1CCN(c2ncccn2)CC1`, the composite z-score in experiment [1] is 1.22; in experiment [2], 1.15; in experiment [3] it was 0.1; in experiment [4], 0.64; in [5], 0.755; in experiment [6] it was 0.385. Also, the composite z-score with Lefty1 is 0.962; in experiment [8], 1.1; in experiment [10], -0.0525; in [15], 0.498; in [16], -0.0102; with Torsin-1A (Homo sapiens) [17], 0.447. Further, the composite z-score is 0.489 with Torsin-1A (Homo sapiens) [18] and 1.34 in experiment [19]. The z-score is -1.21 in experiment [7]; -0.388 (inactive) in [9]; -2.08 (inactive) in [11]; 0.235 (inactive) in experiment [12]; -0.0688 (inactive) in experiment [13]; 3.84 (inactive) in experiment [14].
For `Cc1ccc(S[C@]2(C(=O)NC3CC3)CC(=O)N(Cc3ccccc3)[C@@H]2c2ccc(CO)cc2I)cc1`, the composite z-score in [1] was -0.744; in experiment [2] it was -0.0095; in experiment [3], -0.557; in experiment [4] it was -0.394; in [5], -0.868; in experiment [6], -0.131. In addition, the composite z-score with Lefty1 was -1.86; in experiment [8] it was -0.567; in experiment [10], -0.232; in experiment [15] it was -0.716; in experiment [16] it was 0.235; with Torsin-1A (Homo sapiens) [17], -1.19. In addition, the composite z-score with Torsin-1A (Homo sapiens) [18] is -1.63; in [19] it was -0.517. Moreover, the z-score in experiment [7] is 2.49; in experiment [9], -1.42 (inactive); in experiment [11] it was -2.1 (inactive); in [12] it was -0.0682 (inactive); in experiment [13], 1.04 (inactive); in experiment [14] it was 1.03 (inactive).
